40 compounds from PubChem BioAssay (NCI) can be followed below.

About 79,000 compounds went through this panel and 15% of them were active in at least one assay; those are over-represented in the sample as a whole. Active and inactive are the calls of the source. No stated cut-off is given here; in the data, active means growth inhibition above about 70%; inactive means the rest.

One test is described as follows: NCI Yeast Anticancer Drug Screen. Data for the rad50 strain (AID 155).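 Further: 0% = growth of vehicle-only cultures of the same strain.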 The conditions noted are these: S. cerevisiae rad50 strain growth inhibition; at 50.0 µM; active compounds read high. The method, boiled down:
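Genetically altered yeast (DNA repair pathway); compound treatment; growth inhibition vs vehicle ctrl.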
Turning to `CC1(C)N=C(C(N)=O)c2[nH]cnc2N1`, the growth inhibition was -2.55% (inactive).
In the case of `CN(C(=O)C1C2c3ccccc3C(c3ccccc32)C1C(=O)N(C)c1ccccc1)c1ccccc1` (stereo not given), the growth inhibition was 29.4% (inactive).
Same read-out and setting: the value for `CCc1c(CBr)c(=O)[nH]c2ccccc12` was 8.7% (inactive); that for `CCCCNC(=O)C(CCCC)C(CCC)(CCC)CCCC` (stereo not given) was -21.4% (inactive); that for `COc1cccc2c1C(=O)c1c(O)c3c(c(O)c1C2=O)C[C@@](O)(c1csc(-c2ccncc2)n1)C[C@@H]3OC1CC(N)C(O)C(C)O1` (stereo not given in full) was 22.8% (inactive).
On the same count and under the same terms, then `CO[C@H]1CC[C@@]2(C)C(=CC[C@H]3[C@@H]4CC[C@H]([C@H](C)CCCC(C)C)[C@@]4(C)CC[C@@H]32)C1`, with -4.65% (inactive).
The same measure, in the same setting: the value for `CN(C)c1nc(=O)c2c(ccc3ccccc32)o1` was 26.2% (inactive).
For `NCC(=O)Nc1ccc(C(=O)O)cc1`, the growth inhibition is 28.8% (inactive).
As for `CCNC(=S)N/N=C/c1cc(OC)ccc1O`, the growth inhibition is -11.7% (inactive).
Turning to `CC(C)COC(=O)N1N=NC2C3OC(CC3=O)C21` (stereo not given), the growth inhibition was -4.7% (inactive).
On the same count and under the same terms, the value for `CCCSc1nc2c(c(=O)n(C)c(=O)n2C)n1C` was 7.85% (inactive).
Still for that read-out and setting: the value for `O=C(Nc1cccc([N+](=O)[O-])c1)Nc1ccccc1F` was 11.7% (inactive).
The same measure, in the same setting: then `FS(F)(F)(F)(F)c1cccc(NC(=S)SCc2ccc3c(c2)OCO3)c1`, with 97.6% (active).
As to `C/C(=N\Nc1ccc2ccccc2n1)c1ccccc1O`, the growth inhibition was -19% (inactive).
For the compound `N.N.N.N.N.O=S(=O)([O-])S(=O)(=O)[O-].[Co+3]`, the growth inhibition is 9.15% (inactive).
On the same count and under the same terms, the value for `CC(C)(C)NC(=O)NCC1CCCC1NC(=O)NC(C)(C)C` (stereo not given) was 1.45% (inactive); that for `CCNC(=S)NC1CCCCC1` was -8.35% (inactive).
On the same count and under the same terms, then `CCOC(=O)Cc1c(Cc2[nH]c(C(=O)OCc3ccccc3)c(CC(=O)OCC)c2CC(=O)OCC)[nH]c(C(=O)OCc2ccccc2)c1CC(=O)OCC`, with -10.7% (inactive); and `CCN(CC)CCNc1cc(OC)c(N)c2cccnc12`, with 14.2% (inactive); and `O=[N+]([O-])C1CC(O)C(O)CC1c1ccc2c(c1)OCO2` (stereo not given), with 11.1% (inactive).
The same measure, in the same setting: then `Cc1n(C)nn[n+]1C`, with 2.65% (inactive).
As to `COc1ccc(N=Cc2cc(OC)c(OC)c(OC)c2)cc1`, the growth inhibition is -12.4% (inactive).
On the same count and under the same terms, then `c1cn2cnnc2n2cnnc12`, with -2.7% (inactive); and `COc1ccc(NC2CC(C)N(C(=O)c3ccccc3)O2)cc1` (stereo not given), with -42.1% (inactive); and `CC/C=C\CCCCC`, with 0.4% (inactive).
The same measure, in the same setting: the value for `O=C(O)CSC(CC(=O)O)C(=O)O` (stereo not given) was 10.3% (inactive); that for `O=C(ON=C1c2ccccc2C(Br)C(Br)c2ccccc21)c1cc([N+](=O)[O-])cc([N+](=O)[O-])c1` (stereo not given) was 15.8% (inactive).
The same measure, in the same setting: the value for `Cc1cc(OC(=O)c2c(C)cc(OC(=O)c3c(C)cc(O)cc3O)cc2O)cc(O)c1C(=O)O` was -7.15% (inactive).
Consider `CCOC(=O)NCc1ccccc1`, for which the growth inhibition was 19% (inactive).
On the same count and under the same terms, the value for `CNCCCC1c2ccccc2C=Cc2ccccc21` was 5.5% (inactive).
The same measure, in the same setting: the value for `COc1cc(C(=O)O)cc(O)c1OC` was 4.95% (inactive).
`O=C(O)CSc1nc2cc(Cl)c(Cl)cc2[nH]1`: the growth inhibition was -9.75% (inactive).
The same measure, in the same setting: the value for `[Cl][Tb]([Cl])[Cl]` was 16.4% (inactive); that for `CCCOC(=O)COc1ccccc1` was 10.1% (inactive); that for `CC12CCC(=O)C=C1CCC1C2CCC2(C)C1CCC2(O)C(=O)Cn1c(=O)[nH]cc(F)c1=O` (stereo not given) was -0.8% (inactive).
The same measure, in the same setting: then `O=S(=O)(O)O.[NH-]CC1(C[NH-])CCCCC1.[Pt+2]`, with -13% (inactive); and `CNCC(OC(C)C)c1ccc(O)c(O)c1` (stereo not given), with -3.3% (inactive); and `S=c1nc[nH]c2c1CN(Cc1ccccc1)CC2`, with -43.6% (inactive).
On the same count and under the same terms, the value for `O=C1C(Cc2ccccc2)CCCC1Cc1ccccc1` (stereo not given) was -5.25% (inactive); that for `Cn1ccnc1Sc1ccccn1` was -8.7% (inactive).

Another test is described as follows: NCI Yeast Anticancer Drug Screen. Data for the mec2-1 strain (AID 157). The conditions noted are these: S. cerevisiae mec2-1 strain, at 50.0 µM, active compounds read high. A digest of the protocol:
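Vehicle-treated cultures served as reference for growth inhibition of compound-exposed mec2-1 yeast.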
For `CC1(C)N=C(C(N)=O)c2[nH]cnc2N1`, the growth inhibition was 4.35% (inactive).
On the same count and under the same terms, the value for `CN(C(=O)C1C2c3ccccc3C(c3ccccc32)C1C(=O)N(C)c1ccccc1)c1ccccc1` (stereo not given) was 1.3% (inactive).
The same measure, in the same setting: the value for `CCc1c(CBr)c(=O)[nH]c2ccccc12` was -8.1% (inactive).
Same read-out and setting: the value for `CCCCNC(=O)C(CCCC)C(CCC)(CCC)CCCC` (stereo not given) was -13% (inactive).
`COc1cccc2c1C(=O)c1c(O)c3c(c(O)c1C2=O)C[C@@](O)(c1csc(-c2ccncc2)n1)C[C@@H]3OC1CC(N)C(O)C(C)O1` (stereo not given in full): the growth inhibition was 15.4% (inactive).
Still for that read-out and setting: then `CO[C@H]1CC[C@@]2(C)C(=CC[C@H]3[C@@H]4CC[C@H]([C@H](C)CCCC(C)C)[C@@]4(C)CC[C@@H]32)C1`, with -20.4% (inactive).
Same read-out and setting: the value for `CN(C)c1nc(=O)c2c(ccc3ccccc32)o1` was 24.3% (inactive); that for `NCC(=O)Nc1ccc(C(=O)O)cc1` was 17.1% (inactive).
The same measure, in the same setting: the value for `CCNC(=S)N/N=C/c1cc(OC)ccc1O` was 23.4% (inactive).
In the case of `CC(C)COC(=O)N1N=NC2C3OC(CC3=O)C21` (stereo not given), the growth inhibition is -17.1% (inactive).
On the same count and under the same terms, then `CCCSc1nc2c(c(=O)n(C)c(=O)n2C)n1C`, with 15.2% (inactive); and `O=C(Nc1cccc([N+](=O)[O-])c1)Nc1ccccc1F`, with 10% (inactive); and `FS(F)(F)(F)(F)c1cccc(NC(=S)SCc2ccc3c(c2)OCO3)c1`, with 99% (active).
Still for that read-out and setting: the value for `C/C(=N\Nc1ccc2ccccc2n1)c1ccccc1O` was -25.4% (inactive); that for `N.N.N.N.N.O=S(=O)([O-])S(=O)(=O)[O-].[Co+3]` was 16.4% (inactive); that for `CC(C)(C)NC(=O)NCC1CCCC1NC(=O)NC(C)(C)C` (stereo not given) was -4.95% (inactive).
Take `CCNC(=S)NC1CCCCC1`: the growth inhibition is 5.15% (inactive).
As to `CCOC(=O)Cc1c(Cc2[nH]c(C(=O)OCc3ccccc3)c(CC(=O)OCC)c2CC(=O)OCC)[nH]c(C(=O)OCc2ccccc2)c1CC(=O)OCC`, the growth inhibition was -21.6% (inactive).
On the same count and under the same terms, the value for `CCN(CC)CCNc1cc(OC)c(N)c2cccnc12` was 19.9% (inactive).
Still for that read-out and setting: the value for `O=[N+]([O-])C1CC(O)C(O)CC1c1ccc2c(c1)OCO2` (stereo not given) was 7.25% (inactive).
For the compound `Cc1n(C)nn[n+]1C`, the growth inhibition was -8.35% (inactive).
On the same count and under the same terms, then `COc1ccc(N=Cc2cc(OC)c(OC)c(OC)c2)cc1`, with -9.6% (inactive).
With `c1cn2cnnc2n2cnnc12`, the growth inhibition was -13% (inactive).
Consider `COc1ccc(NC2CC(C)N(C(=O)c3ccccc3)O2)cc1` (stereo not given), for which the growth inhibition was -37.2% (inactive).
For the compound `CC/C=C\CCCCC`, the growth inhibition is -13.7% (inactive).
Same read-out and setting: the value for `O=C(O)CSC(CC(=O)O)C(=O)O` (stereo not given) was -9.4% (inactive); that for `O=C(ON=C1c2ccccc2C(Br)C(Br)c2ccccc21)c1cc([N+](=O)[O-])cc([N+](=O)[O-])c1` (stereo not given) was 8.85% (inactive).
On the same count and under the same terms, the value for `Cc1cc(OC(=O)c2c(C)cc(OC(=O)c3c(C)cc(O)cc3O)cc2O)cc(O)c1C(=O)O` was -44.7% (inactive); that for `CCOC(=O)NCc1ccccc1` was 8.7% (inactive).
On the same count and under the same terms, then `CNCCCC1c2ccccc2C=Cc2ccccc21`, with 2.9% (inactive); and `COc1cc(C(=O)O)cc(O)c1OC`, with -4.5% (inactive).
Regarding `O=C(O)CSc1nc2cc(Cl)c(Cl)cc2[nH]1`, the growth inhibition was -6.75% (inactive).
Take `[Cl][Tb]([Cl])[Cl]`: the growth inhibition was 8% (inactive).
The same measure, in the same setting: then `CCCOC(=O)COc1ccccc1`, with 5.7% (inactive); and `CC12CCC(=O)C=C1CCC1C2CCC2(C)C1CCC2(O)C(=O)Cn1c(=O)[nH]cc(F)c1=O` (stereo not given), with -1.2% (inactive).
For `O=S(=O)(O)O.[NH-]CC1(C[NH-])CCCCC1.[Pt+2]`, the growth inhibition is 17.9% (inactive).
For `CNCC(OC(C)C)c1ccc(O)c(O)c1` (stereo not given), the growth inhibition was -2.85% (inactive).
`S=c1nc[nH]c2c1CN(Cc1ccccc1)CC2`: the growth inhibition was -2.25% (inactive).
Still for that read-out and setting: the value for `O=C1C(Cc2ccccc2)CCCC1Cc1ccccc1` (stereo not given) was 17.3% (inactive).
Still for that read-out and setting: then `Cn1ccnc1Sc1ccccn1`, with 30.1% (inactive).
